# Source: PubChem BioAssay (NCATS)
# “And” between values parts separate entries of the source, which are not always exact repeats. Equal entries are not always repeated. Inconclusive results are not listed. Where a call stands in place of a potency, no number is given. The source made the active and inactive calls. Unless noted, calls come from the whole dose curve; as a rule, active = well fitted curve in the direction sought with a large enough effect; inconclusive = small, poorly fitted or top-dose-only effect, or another doubt; inactive = no such curve, though single readings can be large; an effect the other way counts as inactive or inconclusive.
# Key:
# [1] = target: Cytochrome P450 2C9 (Homo sapiens) (UniProt P11712); assay: Cytochrome P450 family 2 subfamily C member 9 (CYP2C9) small molecule antagonists: luciferase biochemical (cell-free) qHTS assay (AID 1645842; active = well fitted curve in the direction sought with a large enough effect in the repeat runs; an effect the other way counts as inactive or inconclusive; note: nearly all actives have a fitted effect of over 55% in size; note: potency is the fitted concentration of half-maximal effect)
# Chain of Cytochrome P450 2C9 (Homo sapiens) (P11712 whole entry, looked up): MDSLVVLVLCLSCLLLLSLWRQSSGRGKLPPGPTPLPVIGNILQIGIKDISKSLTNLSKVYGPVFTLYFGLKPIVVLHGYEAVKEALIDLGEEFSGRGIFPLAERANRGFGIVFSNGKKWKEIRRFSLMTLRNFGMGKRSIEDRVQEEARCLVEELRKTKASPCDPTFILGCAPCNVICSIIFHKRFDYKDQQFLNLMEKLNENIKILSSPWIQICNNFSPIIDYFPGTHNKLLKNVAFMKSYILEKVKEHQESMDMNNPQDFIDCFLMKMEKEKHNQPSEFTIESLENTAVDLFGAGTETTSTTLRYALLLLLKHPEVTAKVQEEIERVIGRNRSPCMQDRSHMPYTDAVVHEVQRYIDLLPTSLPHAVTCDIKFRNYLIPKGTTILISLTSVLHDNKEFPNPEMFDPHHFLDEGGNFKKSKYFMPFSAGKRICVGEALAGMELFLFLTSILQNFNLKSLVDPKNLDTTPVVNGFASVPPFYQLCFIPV
# Method in brief: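 P450-Glo CYP2C9 system: proluciferin substrate with enzyme in mix containing 0.4% BSA, 10 min at room temperature, then NADPH regeneration solution added and incubated 1 h at 37C. Detection reagent stopped reaction; luminescence read after 20 min as RLU.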
# [2] = Primary qHTS to identify inhibitors of SARS-CoV-2 cell entry (AID 1645846; calls by dose curve; note: nearly all actives have a fitted effect of over 45% in size; note: potency is the fitted concentration of half-maximal effect); conditions: activity change, negative = inhibition: at 57.1 µM (top of the series) unless noted
# Method in brief: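 Inhibition of spike-mediated entry was scored in human ACE2-transfected Expi293F cells. Particles were MLV-pseudotyped with Wuhan-Hu-1 S carrying a 19-aa C-terminal deletion; signal was luciferase after two days, scaled between spike PP and fusion-protein-free PP.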
# [3] = Primary qHTS for inhibitors of nuclear receptor binding SET domain protein 2 (NSD2) in an RCH-ACV wild type WT cells (2C) (AID 1645877); note: nearly all actives have a fitted effect of over 70% in size; note: potency is the fitted concentration of half-maximal effect
# [4] = Primary qHTS for inhibitors of nuclear receptor binding SET domain protein 2 (NSD2) in an isogenic RCH-ACV NSD2 p.E1099K mutant (9B) (AID 1645876); note: nearly all actives have a fitted effect of over 70% in size; note: potency is the fitted concentration of half-maximal effect
# [5] = target: Papain (Carica papaya) (UniProt P00784); assay: Primary qHTS assay for inhibitors of the protease papain (AID 1645873);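 note: papain turnover of Z-FR-AMC read as the AMC fluorescence gain over 10 min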
# Chain of Papain (Carica papaya) (P00784 whole entry, looked up): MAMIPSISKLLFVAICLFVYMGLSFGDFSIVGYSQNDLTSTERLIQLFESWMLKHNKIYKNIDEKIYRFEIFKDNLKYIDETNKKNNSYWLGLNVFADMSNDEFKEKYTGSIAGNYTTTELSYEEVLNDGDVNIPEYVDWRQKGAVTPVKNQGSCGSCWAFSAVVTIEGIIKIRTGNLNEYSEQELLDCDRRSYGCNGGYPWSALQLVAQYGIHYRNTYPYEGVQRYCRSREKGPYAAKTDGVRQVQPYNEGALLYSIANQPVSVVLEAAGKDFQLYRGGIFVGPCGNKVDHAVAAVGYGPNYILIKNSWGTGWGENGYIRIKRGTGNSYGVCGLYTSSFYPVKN
# [6] = target: Rap guanine nucleotide exchange factor 3 (Homo sapiens) (UniProt O95398); assay: Confirmatory qHTS for antagonist of cAMP-regulated guanine nucleotide exchange factor 3 (EPAC1) (AID 1645880); note: nearly all actives have a fitted effect of over 55% in size
# Chain of Rap guanine nucleotide exchange factor 3 (Homo sapiens) (O95398 whole entry, looked up): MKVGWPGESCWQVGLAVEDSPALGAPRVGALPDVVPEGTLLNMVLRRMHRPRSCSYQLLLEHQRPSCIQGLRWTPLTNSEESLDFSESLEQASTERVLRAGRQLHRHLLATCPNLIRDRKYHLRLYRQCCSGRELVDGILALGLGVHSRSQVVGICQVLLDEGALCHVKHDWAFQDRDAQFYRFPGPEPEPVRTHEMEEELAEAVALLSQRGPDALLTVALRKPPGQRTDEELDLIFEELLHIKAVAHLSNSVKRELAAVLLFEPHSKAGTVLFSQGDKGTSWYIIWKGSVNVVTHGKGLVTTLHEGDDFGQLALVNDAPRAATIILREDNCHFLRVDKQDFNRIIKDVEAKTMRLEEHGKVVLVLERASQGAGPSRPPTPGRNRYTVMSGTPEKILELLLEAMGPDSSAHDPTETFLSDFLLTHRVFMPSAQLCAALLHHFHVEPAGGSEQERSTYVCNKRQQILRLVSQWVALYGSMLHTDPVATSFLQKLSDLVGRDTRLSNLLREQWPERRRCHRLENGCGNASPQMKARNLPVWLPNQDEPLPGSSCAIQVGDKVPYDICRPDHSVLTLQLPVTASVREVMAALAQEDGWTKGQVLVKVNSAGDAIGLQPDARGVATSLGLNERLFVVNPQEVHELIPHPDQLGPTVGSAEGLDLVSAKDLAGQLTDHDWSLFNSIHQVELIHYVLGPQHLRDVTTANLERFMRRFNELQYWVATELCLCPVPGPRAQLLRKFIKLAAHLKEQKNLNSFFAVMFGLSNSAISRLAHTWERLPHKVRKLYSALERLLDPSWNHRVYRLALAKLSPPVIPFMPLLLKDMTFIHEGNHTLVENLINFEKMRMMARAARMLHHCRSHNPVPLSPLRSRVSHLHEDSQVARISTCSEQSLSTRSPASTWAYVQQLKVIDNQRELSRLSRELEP
# Method in brief: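 Released BODIPY-GDP fluoresces less than Rap1-bound BODIPY-GDP; the signal is followed at 480/540 nm at 5-min intervals over 30 min, after 5 min at room temperature. Reactions contain 100 nM EPAC1, 250 nM RAP1B-BODIPY-GDP and 50 uM GDP; results are normalized to ATA and DMSO.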
structure (smiles),measurement,setting,value
CC(=O)Nc1ccc(OC[C@](C)(O)C(=O)Nc2ccc([N+](=O)[O-])c(C(F)(F)F)c2)cc1,Potency,[1],9.52 µM (active)
same,"activity change, negative = inhibition",[2],0.0964%
same,Potency,[3],inactive
Oc1ccc2c3c1O[C@H]1[C@@H](O)C=C[C@H]4[C@@H](C2)NCC[C@@]341,Potency,[1],inactive
same,Potency,[4],28.1 µM (active)
same,Potency,[3],39.7 µM (active)
c1cc2ccc3cccc4ccc(c1)c2c34,Potency,[1],inactive
same,Potency,[4],inactive
same,Potency,[3],inactive
O=S(=O)(O)C(F)(F)C(F)(F)C(F)(F)C(F)(F)F,Potency,[1],18.9 µM (active)
same,Potency,[4],inactive
same,Potency,[3],inactive
Cc1[nH]nc2ccc(-c3cncc(OC[C@@H](N)Cc4c[nH]c5ccccc45)c3)cc12,Potency,[1],0.674 µM (active)
same,"activity change, negative = inhibition",[2],-97.4%
same,Potency,[4],145 nM (active) and 235 nM (active)
same,Potency,[3],81.7 nM (active) and 132 nM (active)
CC(C)Oc1cccc(NC(=O)c2ccccc2C(F)(F)F)c1,Potency,[1],5.97 µM (active)
same,Potency,[4],21.7 µM (active)
same,Potency,[3],24.3 µM (active)
O=C(Nc1ccccc1-c1ccc(Cl)cc1)c1cccnc1Cl,Potency,[1],inactive
same,Potency,[4],inactive
O=C(O)C(Cl)Cl,Potency,[1],inactive
same,Potency,[4],inactive
same,Potency,[3],inactive
Cc1ccc(Cl)c(O)c1,Potency,[1],inactive
same,Potency,[4],inactive
same,Potency,[3],inactive
O=C(Oc1ccc([N+](=O)[O-])cc1)N1CCN(Cc2cccc(Oc3ccccc3)c2)CC1,Potency,[1],19 µM (active)
same,Potency,[4],inactive
same,Potency,[3],inactive
CC(C)N(CCNC(=O)CN1CCCC1=O)C(C)C,Potency,[1],inactive
same,Potency,[4],inactive
same,Potency,[3],inactive
O=[N+]([O-])c1c(Cl)c(Cl)cc(Cl)c1Cl,Potency,[1],inactive
same,Potency,[4],inactive
same,Potency,[3],inactive
O=C(N[C@@H](COc1ccc2[nH]c(=O)[nH]c2c1)c1ccccc1)c1cccn(Cc2ccc(F)c(F)c2)c1=O,Potency,[1],0.239 µM (active)
same,Potency,[4],1.63 µM (active)
same,Potency,[3],4.17 µM (active)
CC1=NN=C(c2ccc(N)cc2)c2cc3c(cc2C1)OCO3,Potency,[1],7.56 µM (active)
same,Potency,[5],inactive
same,outcome,[6],inactive
O=C(O)COc1nc(Cl)c(Cl)cc1Cl,Potency,[1],inactive
same,Potency,[4],inactive
same,Potency,[3],inactive
CC(=O)N(C)c1cccc(-c2ccnc3c(C(=O)c4cccs4)cnn23)c1,Potency,[1],inactive
same,Potency,[4],inactive
CCCCCCCCc1ccc(O)cc1,Potency,[1],30.1 µM (active)
same,Potency,[4],6.18 µM (active)
CC1(N2CCC(n3c([C@@H]4CCCNC4)nc4ccccc43)CC2)CCCCCCC1,Potency,[1],inactive
same,Potency,[2],5.01 µM (active)
same,Potency,[4],8.17 µM (active) and 14.8 µM (active)
same,Potency,[3],7.28 µM (active) and 13.2 µM (active)
